For nine compounds, inhibition results are on record in PubChem BioAssay.

Test [1] is described as follows: StAR promoter reporter inhibitors, counter-screen for LRH-1 inverse agonist project, cell-based, luminescence, high throughput (AID 651611; in the data active means inhibition above about 28%). The following applies: StAR promoter luciferase reporter counterscreen, at 3.6 µM, stronger effect = higher value. On the technique in general: Counterscreens check selectivity or assay interference.
Test [2] has as its target Nuclear receptor subfamily 5 group A member 2 (Homo sapiens) (UniProt O00482). Briefly: NR5A2 activity suppression in reporter cells – cell-based, luminescence, confirmation (AID 651613).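 Further: HEK293T cells co-transfected with LRH-1 and StAR promoter luciferase reporter; 0% = vehicle wells and 100% = parental cells lacking receptor.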 The following applies: cell-based LRH-1 luciferase reporter, inverse agonism; at 3.6 µM; stronger effect = higher value. A general note: A reporter such as luciferase makes a cellular process visible.

Test [3] addresses Steroidogenic factor 1 (Homo sapiens) (UniProt Q13285). The test is described as follows: inverse agonism at SF1 nuclear receptor – cell-based, luminescence, high throughput, counter-screen for LRH-1 inverse agonist project (AID 651614; in the data active means inhibition above about 44%;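 further: cells cotransfected with StAR promoter reporter and SF1 expression vector; 0% = vehicle on cells with receptor and 100% = vehicle on cells lacking receptor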). To be noted: cell-based SF1 luciferase reporter, at 3.6 µM, stronger effect = higher value.
The nature of test [4]: compounds suppressing VP16-driven luciferase signal – cell-based, luminescence, high throughput, counter-screen for LRH-1 inverse agonist project (AID 651615; in the data active means inhibition above about 33%). To be noted: Gal4-VP16 luciferase reporter cells, at 3.6 µM, stronger effect = higher value.

A number with no mark means an inactive call. The source made the active and inactive calls. Unless noted, no stated cut-off is given here; in the data, active means inhibition above about 42%; inactive means the rest.

Steroidogenic factor 1 (Homo sapiens), sequence (Q13285 whole entry, looked up, the tested form may be a part): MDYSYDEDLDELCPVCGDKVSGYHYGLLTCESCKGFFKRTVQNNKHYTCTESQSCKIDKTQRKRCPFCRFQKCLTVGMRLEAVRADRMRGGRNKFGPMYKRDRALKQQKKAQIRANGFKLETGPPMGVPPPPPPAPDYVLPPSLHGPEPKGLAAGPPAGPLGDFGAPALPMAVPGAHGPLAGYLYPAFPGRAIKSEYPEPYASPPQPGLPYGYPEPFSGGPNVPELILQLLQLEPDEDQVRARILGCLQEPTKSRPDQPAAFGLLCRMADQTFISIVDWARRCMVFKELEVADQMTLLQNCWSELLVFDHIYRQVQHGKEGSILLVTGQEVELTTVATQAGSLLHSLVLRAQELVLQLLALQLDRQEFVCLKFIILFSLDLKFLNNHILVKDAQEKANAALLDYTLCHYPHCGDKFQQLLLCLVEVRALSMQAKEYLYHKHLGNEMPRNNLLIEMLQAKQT
Nuclear receptor subfamily 5 group A member 2 (Homo sapiens), sequence (O00482 whole entry, looked up): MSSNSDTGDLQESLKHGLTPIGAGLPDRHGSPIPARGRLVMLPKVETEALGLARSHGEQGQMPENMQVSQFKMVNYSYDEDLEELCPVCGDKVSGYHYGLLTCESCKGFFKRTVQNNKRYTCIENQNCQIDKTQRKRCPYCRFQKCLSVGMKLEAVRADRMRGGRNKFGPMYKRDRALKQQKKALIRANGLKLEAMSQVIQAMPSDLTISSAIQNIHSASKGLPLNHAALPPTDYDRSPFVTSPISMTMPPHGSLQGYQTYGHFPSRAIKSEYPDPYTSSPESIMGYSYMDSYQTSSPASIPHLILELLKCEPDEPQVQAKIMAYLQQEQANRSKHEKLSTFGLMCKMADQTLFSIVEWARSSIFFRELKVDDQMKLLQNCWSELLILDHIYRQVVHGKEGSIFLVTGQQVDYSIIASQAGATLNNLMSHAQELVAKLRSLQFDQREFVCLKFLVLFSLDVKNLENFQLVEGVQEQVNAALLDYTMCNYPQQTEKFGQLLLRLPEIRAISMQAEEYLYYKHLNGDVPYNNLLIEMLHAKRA

For `CC(=O)Nc1cc(-c2cccc(NS(C)(=O)=O)c2)cn2c(-c3ccccc3)cnc12`, the inhibition (usually the drop in the measured response relative to a control, in per cent) in test [1] was 28% (active); in test [2], 40.4%; in test [3], 34.3%; in test [4], -8.63%.

With `Cc1ccc(CNC(=O)CN2C(=O)NC3(CCCC3)C2=O)cc1`, the inhibition in test [1] was 5.83%; in test [2], 33.5%; in test [3] it was 43.7% (active); in test [4] it was 0.14%.

In the case of `COc1ccc(CCNC(=O)CSc2nnc(CNc3ccc(Cl)cc3)o2)cc1OC`, the inhibition is 1.3% in test [1], 48.7% (active) in test [2], 38.9% in test [3] and -2.14% in test [4].

Turning to `COc1ccc(S(=O)(=O)N2CCCCC2)cc1NC(=O)c1ccc([N+](=O)[O-])o1`, the inhibition is 25.8% in test [1], 74.9% (active) in test [2], 68.1% (active) in test [3] and 18.6% in test [4].

Consider `Cn1c2c(c(=O)n(C)c1=O)C(C(F)(F)F)(C(F)(F)F)N=C(CCC1CCCCC1)N2`, for which the inhibition in test [1] was 29.6% (active); in test [2] it was 41.9% (active); in test [3] it was 49.6% (active); in test [4], 41.1% (active).

In the case of `COc1ccccc1N1CCN(C(=O)CSc2nc3ccccc3o2)CC1`, the inhibition in test [1] is -10.2%; in test [2], 30.2%; in test [3] it was 35.1%; in test [4], -19.8%.

As for `O=C(Nc1cccc(S(=O)(=O)Nc2ccc(Cl)cc2)c1)c1ccc(Cl)nc1`, the inhibition in test [1] was 41.3% (active); in test [2], 65% (active); in test [3], 63.3% (active); in test [4], 56.9% (active).

For `CN1CCN(c2ccccc2NC(=O)c2ccc(-c3cccc([N+](=O)[O-])c3)o2)CC1`, the inhibition in test [1] was 11.9%; in test [2], 42.9% (active); in test [3] it was 49.6% (active); in test [4] it was 2.32%.

For `COC(=O)c1ccc(COc2ccc(/C=N/NC(N)=S)cc2)o1`, the inhibition in test [1] is 17.7%; in test [2], 55.8% (active); in test [3] it was 59% (active); in test [4] it was 15.7%.
